Screens from PubChem.
FMDV inh = antivirals against foot and mouth disease virus; FMDV antiviral cell-based qHTS; Potency, µM (doses to about 57.9 µM), usual class: inhibitors; actives 1.2% (n = 410,000); AID 1159524; calls by dose curve; tested in HEK293T cells; further: read-out not given here; nearly all actives have a fitted effect of over 45% in size
MARV entry inh = Marburg virus entry inhibition; Marburg virus pseudotyped entry inhibition, cell reporter; Potency, µM (series often up to 37.8 µM), actives largely listed as inhibitors; actives 1.8% (n = 300,000); AID 540276; calls by dose curve; tested in HEK293 cells
VACV mCherry inh = inhibitors of vaccinia virus infection (mCherry reporter signal); actives 0.63% (n = 310,000); Vaccinia virus mCherry reporter infection, fluorescence; Potency, µM (highest dose often 36.5 µM), most hits filed as inhibitors; calls by dose curve; tested in A549 cells; further: nearly all actives have a fitted effect of over 35% in size
LASV entry inh = Lassa virus entry inhibition; Lassa virus pseudotype entry inhibition, cell reporter; Potency, µM (titrated, usually from 37.9 µM), hits mostly inhibitors; actives 1.2% (n = 300,000); AID 540256; calls by dose curve; tested in HEK293 cells; further: nearly all actives have a fitted effect of over 50% in size
HCMV inh = blocks human cytomegalovirus replication. HFF cells, HCMV-luciferase reporter, 72 h; active compounds read low. actives 4.5% (n = 410,000). activity change, negative = inhibition, % at 57.5 µM; in the data active means activity change below about -60%; inconclusive means no clear call, values can overlap the other calls; inactive means above about -39%
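Cell-based, HFFs, 1000 cells/well, 16 h 37C; cpds in DMSO + HCMV-luc, MOI 1 PFU/cell; 72 h 37C; OneGlo luminescence after 5 min RT; norm. to buffer vs Salinomycin 10uM.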
VACV Venus inh = inhibitors of vaccinia virus (Venus reporter); Vaccinia virus Venus reporter expression, fluorescence; Potency, µM (highest dose often 36.5 µM), usual class: inhibitors; actives 0.46% (n = 330,000); AID 720580; calls by dose curve; tested in A549 cells; further: nearly all actives have a fitted effect of over 30% in size
Hits are given with their value; - = inactive; ? = inconclusive; . = not tested or not shown; + = active, no number; ! = not active in a repeat; [ ] = another dose, or the depositor's remark. Hits are enriched below; roughly 6.5% of the tested compounds scored in any of these assays.

SMILES	FMDV inh	MARV entry inh	VACV mCherry inh	LASV entry inh	HCMV inh	VACV Venus inh
CCOc1ccc(-c2cn3ccccc3n2)cc1	-	3.55µM	-	?	-	?
COc1cc(OC)c(NS(=O)(=O)c2cc3c(cc2C)NC(=O)CO3)cc1Cl	-	.	-	-	-	-
CCN(C(=O)c1cc2c(C)nc3ccccc3c2o1)c1cc(Cl)ccc1OC	?	13µM	-	?	?	-
Cc1cc(N/N=C/c2ccc(F)cc2)nc(-n2nc(C)cc2C)n1	-	?	?	?	-96	?
CN=c1scc(-c2ccc([N+](=O)[O-])cc2)n1/N=C/c1ccco1	-	-	-	-	-87	-
COc1ccc(OC)c(Nc2nc(-c3ccncc3)nc3ccccc23)c1	?	?	-	?	-	-
COc1ccc(OC)c(S(=O)(=O)Nc2cccc3ccc(O)cc23)c1	-	-	-	-	-62	-
Cc1ccc(NC(=O)CSc2nnc(CCNC(=O)OC(C)(C)C)o2)c(C)c1	-	-	.	-	-	.
C=CCN1CCN(C(c2ccc(Cl)cc2)c2nnnn2CCc2ccc(OC)c(OC)c2)CC1 (configuration not stated)	-	-	-	-	-101	-
O=C(CCS(=O)(=O)c1ccccc1)Nc1nc(-c2cccs2)cs1	-	?	?	-	-	3.98µM
CCC(C)c1ccccc1OCCCCN1CCCC1 (configuration not stated)	?	?	-	?	-	-
Cc1ccc(C)c(NC(=O)CCc2ccc(C)o2)c1	-	.	.	.	-	.
Cc1c(NC(=O)c2cccc(-c3cc4ccccc4oc3=O)c2)cccc1-c1nc2ncccc2o1	-	?	-	?	-68	-
COc1ccc(CN2CCOc3ccc(CN4CCC(O)(c5cccnc5)CC4)cc3C2)c(C)c1C	-	.	-	.	.	-
CN1CCN(Cc2nc3ccccc3c(=O)n2Cc2nc(-c3cccc([N+](=O)[O-])c3)cs2)CC1	-	?	-	?	-	-
COC(=O)c1cccc(-n2nnnc2SCC(=O)Nc2nc3c(s2)CCCC3)c1	-	-	.	-	-	-
CCOC(=O)c1c(C)[nH]c(C)c1S(=O)(=O)N(C)CC(=O)N1CCN(c2cccc(Cl)c2)CC1	-	.	?	?	?	-
CCOc1ccc(C(C(=O)NCC2CCCO2)N(Cc2cccs2)C(=O)c2snc(C(N)=O)c2N)cc1 (configuration not stated)	-	-	-	?	-68	-
COc1ccc(NC(=O)CC2C(=O)N(C)C(=S)N2Cc2ccc3c(c2)OCO3)cc1 (configuration not stated)	-	11.2µM	-	-	-	-
Cc1cc(N2CCCC(C(=O)Nc3cccc4ccccc34)C2)n2ncnc2n1 (configuration not stated)	?	-	-	-	-69	-
Cc1ccc(OCC(=O)Nc2ccccc2F)cc1C	-	-	-	?	-	-
CCC1CN(CC(=O)NCc2cc(C)n(C)n2)Cc2cc(OC)ccc2O1 (configuration not stated)	-	.	-	.	.	-
Cc1ccc(NC(=O)C2CCN(S(=O)(=O)c3ccc4c(c3)CCCC(=O)N4)CC2)c(Br)c1	-	-	-	?	+!	-
C=CC(=O)Nc1cccc(Nc2nc(N[C@H]3CC[C@H](N(C)C)CC3)nc3c2ncn3C(C)C)c1	?	.	?	.	.	1µM
COc1ccc(N2CCN(C3CCCN(S(=O)(=O)c4ccccc4)C3)CC2)cc1 (configuration not stated)	-	-	-	-	-	-
SMILES	FMDV inh	MARV entry inh	VACV mCherry inh	LASV entry inh	HCMV inh	VACV Venus inh
COC(=O)[C@@]12OC[C@]34[C@H]([C@@H](O)[C@@H]1O)[C@@]1(C)C(=O)C(O[C@@H]5OC(CO)[C@@H](O)[C@@H](O)[C@@H]5O)=C[C@@H](C)[C@@H]1C[C@H]3OC(=O)[C@H](OC(=O)/C=C(\C)C(C)(C)OC(C)=O)[C@@H]24 (some centres not stated)	-	.	8.9µM	.	.	8.9µM
Cc1ccc(S(=O)(=O)/C(=C/Cl)NC(=O)c2ccccc2)cc1	14µM	7.1µM	?	7.3µM	-66	?
Cc1cc(C)c(S(=O)(=O)N2CCN(CCN3C(=O)c4cccc5cccc(c45)C3=O)CC2)cc1[N+](=O)[O-]	.	-	.	-	.	.
COc1ccc(/C=C2\SC(=S)N(Cc3cccnc3)C2=O)cc1C	-	?	-	-	-	-
COc1cccc([C@@H]2C(C#N)=C(N)Oc3cc(C)[nH]c(=O)c32)c1OC	.	-	.	.	.	.
Cc1cccc(C)c1NC(=O)C(Cl)=C(Cl)Cl	-	?	?	-	-89	-
CCCSc1nsc(NC(=O)Nc2ccc(F)cc2F)n1	-	.	.	.	-100.8	.
CCOc1ccc(N(CC(=O)Nc2ccc3c(c2)OCCO3)S(=O)(=O)c2c(C)noc2C)cc1	-	-	-	.	-	-
OCCC#Cc1ccc(F)c(-c2noc3ccccc23)c1	.	.	.	.	-	.
COc1cc(C(=O)N2CC(=O)Nc3ccccc32)cc(OC)c1OC	-	.	-	.	-	-
N#C/C(=C\c1ccc(Oc2ccc(C(F)(F)F)cc2[N+](=O)[O-])cc1)c1nc2ccccc2[nH]1	25µM	?	.	?	-	-
COC(=O)Nc1nc2ccc(Oc3ccc(NC(=O)Nc4ccccc4)cc3)cc2[nH]1	.	.	.	3.15µM	.	.
Cn1c(=O)[nH]c2c(cnn2C)c1=O	-	-	-	-	-98.4	-
O=C(O)CC1NC(=S)N(c2ccccc2)C1=O (configuration not stated)	-	-	.	-	-	.
COc1cccc(/C=N/Nc2nc(Nc3ccccc3)nc(-n3nc(C)cc3C)n2)c1O	-	?	.	16µM	-	?
Cc1ccc(C(=O)NCCn2cc(SCC(=O)N3CCOCC3)c3ccccc32)cc1	-	-	-	.	-63.1	-
CCOc1ccc(C(C)=O)cc1CN1C(=O)NC2(CCCCCC2)C1=O	-	?	-	-	-	-
CCN(c1cc(C)cc(C)c1)S(=O)(=O)c1nnc(NC(=O)c2ccccc2C)s1	-	.	-[7.34 µM]	?	-	-[7.34 µM]
OCc1ccccc1O	-	.	-	.	.	-
O=C(c1ccccn1)N1CCN(S(=O)(=O)c2ccccc2)CC1	-	-	-	-	-94	-
CCc1sc(C(=O)Nc2ccc3c(c2)OCCO3)cc1Br	.	.	.	.	-	.
O=C(CSc1ncn[nH]1)NCCc1ccc(Cl)cc1Cl	-	?	-	-	-	-
O=[N+]([O-])/C=C/c1ccc2c(c1)OCO2	.	?	.	3.3µM	.	.
N=C1Sc2ccccc2C2=NCCCN12	.	1.6µM	.	.	.	.
O=C(NCc1ccccc1)C1CCN(c2ncnc3c2nc2n3CCCCC2)CC1	-	.	-	-	-	-
Cc1ccc(-n2c(O)c(/C=N/Nc3ccc(S(=O)(=O)N4CCOCC4)cc3[N+](=O)[O-])c3ccccc3c2=O)c(C)c1	10µM	?	-	?	-98	-
Cc1c(C(=O)NCc2ccc(Cl)c(Cl)c2)sc(=O)n1Cc1ccc(S(=O)(=O)N(C)C)cc1	22µM	.	-	.	-	-
CCCCc1ccc(Nc2ncnc3nc[nH]c23)cc1	-	.	10µM	.	-	-
